Assay outcomes: PubChem, National Center for Advancing Translational Sciences (NCATS)
gsp antag: antagonizes gsp, the McCune-Albright syndrome mutation; gsp-mutant cells, cAMP HTRF, 30 min; Potency, µM (highest dose often 76.9 µM), hits mostly inhibitors; 0.4% of 340,000 active; calls by dose curve; cell line not stated here;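 also: intracellular cAMP measured with PDE inhibitor Ro 20-1724 present during compound exposure; nearly all actives have a fitted effect of over 65% in size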
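Measurement of cellular cAMP by homogeneous time-resolved fluorescence following a 30 min compound exposure at 37C. The PDE inhibitor […] was present throughout; the assay buffer was DPBS with 0.05% BSA and 0.005% Tween 20.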
pAkt inh: blocks phosphorylation of Akt. 0.32% of 360,000 active. AID 651550. Neuro2A IGF-stimulated pAkt S473 HTRF, 20 min; hits give low values. activity change, % for hits at 50 µM; in the data active = activity change below about -80%; inconclusive = mostly about -51% to -80%
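Neuro2A cells in DMEM with 0.5% FBS, overnight at 37 deg C, given compound at single 50 µM final, then IGF (6 nM final) for 20 min at 37 deg C. Lysed; phospho-Akt Ser473 by HTRF after 24 h, 665/615 ratio.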
gsp ag: gsp mutant agonism; gsp mutant cells, cAMP HTRF, 30 min; Potency, µM (highest dose often 76.9 µM), actives largely listed as activators; 0.13% of 340,000 active; active = well fitted activation curve with a large enough effect; inconclusive = small, poorly fitted or top-dose-only effect, or another doubt; inactive = no such curve, though single readings can be large or run the other way; cell line not stated here;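 also: phosphodiesterase inhibitor Ro 20-1724 added with compounds to block cAMP breakdown; nearly all actives have a fitted effect of over 60% in size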
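Cells in DMEM/10% FBS with G418 were pretreated with compounds in DMSO plus […] (300 uM stock) for 30 min at 37C. cAMP was measured by HTRF (cAMP-d2 plus anti-cAMP antibody-K) after 30 min at room temperature.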
RXFP1 agonist: agonists of human relaxin receptor RXFP1 | Q9HBX9 | 0.3% of 370,000 active | Potency, µM (highest dose often 57.5 µM), usual class: activators | HEK293T-RXFP1 cAMP TR-FRET, 30 min; response scale: percent of porcine relaxin response, buffer zero; active = well fitted activation curve with a large enough effect; inconclusive = small, poorly fitted or top-dose-only effect; also: nearly all actives have a fitted effect of over 60% in size
Target sequence (Q9HBX9 whole entry, looked up): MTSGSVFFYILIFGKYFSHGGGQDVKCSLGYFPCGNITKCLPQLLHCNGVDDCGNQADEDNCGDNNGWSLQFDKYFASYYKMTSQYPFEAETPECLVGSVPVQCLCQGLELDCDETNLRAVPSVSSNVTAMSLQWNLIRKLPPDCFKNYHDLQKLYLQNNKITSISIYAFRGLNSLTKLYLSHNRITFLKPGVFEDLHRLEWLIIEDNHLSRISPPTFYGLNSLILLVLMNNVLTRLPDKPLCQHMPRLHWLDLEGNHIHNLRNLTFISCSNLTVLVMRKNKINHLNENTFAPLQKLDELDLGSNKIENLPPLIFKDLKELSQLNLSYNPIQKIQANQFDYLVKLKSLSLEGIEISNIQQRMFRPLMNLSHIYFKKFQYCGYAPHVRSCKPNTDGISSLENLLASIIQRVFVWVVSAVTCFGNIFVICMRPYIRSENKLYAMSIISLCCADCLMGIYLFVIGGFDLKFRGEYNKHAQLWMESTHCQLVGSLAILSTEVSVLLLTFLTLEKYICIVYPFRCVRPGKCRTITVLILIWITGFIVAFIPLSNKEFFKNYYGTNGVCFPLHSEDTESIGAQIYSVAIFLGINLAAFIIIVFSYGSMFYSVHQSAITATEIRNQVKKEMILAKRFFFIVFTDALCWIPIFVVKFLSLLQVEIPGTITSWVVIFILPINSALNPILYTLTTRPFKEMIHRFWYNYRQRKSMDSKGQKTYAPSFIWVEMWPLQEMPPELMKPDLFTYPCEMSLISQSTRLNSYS
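Agonist response is measured as cAMP accumulation in an RXFP1-transfected HEK293T line under PDE4 inhibition. Values are scaled between buffer-only and 29 nM porcine relaxin, and EC50s come from standard Hill equation fits.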
RXFP1 antag: blocks the human relaxin receptor RXFP1 | activity change, negative = inhibition, % at 57.5 µM | 0.59% of 350,000 active | Q9HBX9 | HEK293-RXFP1, relaxin-stimulated cAMP HTRF, 30 min; hits give low values;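 active = activity change of -60% or lower, but not beyond a set lower limit; inconclusive = change between -60% and -40%, or beyond the set limit; inactive = change above -40%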
Large screens that a line does not name were inactive; ! = not confirmed by another sample. Hits are enriched below; roughly 1.2% of the tested compounds scored in any of these assays.

CCOC(=O)C1=C(C)N=c2s/c(=C/c3ccc(OCC(=O)O)cc3)c(=O)n2C1c1ccc(F)cc1 (configuration not stated)	gsp antag 22µM
Cc1cccc(C)c1NC(=O)CN(C)C(=O)C1CCN(c2ncnc3sc(C)c(C)c23)CC1	gsp ag inconclusive
CCOc1ccccc1CNC(=O)c1ccc(NC(=O)N2CCSc3ncccc32)cc1	none (no result: gsp antag, pAkt inh, gsp ag)
Cc1ccc(S(=O)(=O)c2nnn3c2nc(N2CCN(c4ccccc4F)CC2)c2ccccc23)cc1C	none (no result: gsp antag, pAkt inh, gsp ag)
COc1ccc(CNC(C)C(=O)Nc2ccc3ccccc3c2)cc1OC (configuration not stated)	gsp antag 11.2µM
O=C(Nc1nnc(C(F)(F)F)s1)C1COc2ccccc2O1 (configuration not stated)	gsp antag 35µM
CC(=O)c1cc(Cl)ccc1OCc1cccc(S(=O)(=O)N2CCOCC2)c1	gsp antag 35µM
COc1ccccc1NC(=O)C1=C(C)Nc2nc(SCc3ccc(Cl)cc3)nn2C1c1ccccc1Cl (configuration not stated)	none (no result: gsp antag, pAkt inh, gsp ag)
O=C(Nc1nncs1)C1c2ccccc2Oc2ccccc21	pAkt inh -102%
CC(=O)c1ccccc1NC(=O)CN1C(=O)CS/C1=C\c1nc(-c2ccc(C)cc2)cs1	none
Cc1ccc(C(O)CN2C3=NCCCN3c3ccccc32)cc1 (configuration not stated)	none
O=C(CCn1nnc2ccccc21)Nc1nnc(Cc2ccccc2)s1	gsp antag 32µM, gsp ag inconclusive
CCOc1ccccc1C(=O)NCC(=O)NCC(C)(C)N1CCOCC1	none
CCC(=O)N1CCN(c2ccccc2NC(=O)c2ccc(-c3cccc([N+](=O)[O-])c3)o2)CC1	gsp antag 5.6µM
CCOc1ccc(S(=O)(=O)Nc2ccccc2SC)c2cccnc12	gsp antag 12.6µM
O=C1NC2CCCCN2C12CCN(CCCN1c3ccccc3CCc3ccc(Cl)cc31)CC2 (configuration not stated)	RXFP1 antag -74 (no result: gsp antag, pAkt inh, gsp ag, RXFP1 agonist)
Cc1ccc2nc(Nc3ccc(Br)cc3)nc(-c3ccccc3)c2c1	none (no result: gsp antag, pAkt inh, gsp ag)
CCN(CC)C(=O)CSc1nnc2c3ccccc3n(C)c2n1	gsp ag 7.1µM, RXFP1 agonist inconclusive
CCN(CC)S(=O)(=O)c1ccc(-c2nnc(SCc3nnc(-c4ccc(C)cc4)o3)n2CC)cc1	none (no result: pAkt inh)
Cc1n[nH]c(C)c1S(=O)(=O)N1CCCC(C(=O)Nc2ccc(Cl)cc2)C1 (configuration not stated)	none (no result: gsp antag, pAkt inh, gsp ag, RXFP1 antag)
COc1ccc(S(=O)(=O)NCCSCc2ccccc2C)cc1Br	pAkt inh -114%
O=C1C(=O)N(C2CCN(C(=O)c3ccccc3F)CC2)CCN1Cc1ccc(F)cc1	none (no result: gsp antag, pAkt inh, gsp ag)
CCOc1ccccc1-c1noc(CCCC(=O)Nc2cccc(C(F)(F)F)c2)n1	none (no result: gsp antag, pAkt inh, gsp ag, RXFP1 antag)
COc1ccccc1CNC(=O)CCCc1nnc2n(C)c(=O)c3sccc3n12	gsp ag 14.1µM, RXFP1 agonist inconclusive
Cn1nc(C(F)(F)F)c2cc(C(=O)Nc3ccc(F)c(Cl)c3)sc21	gsp antag inconclusive, RXFP1 antag -76
CCC1(c2ccccc2)SCC(c2ccccc2)=NC1=O (configuration not stated)	RXFP1 antag -62 (no result: RXFP1 agonist)
CC(C)CC(=O)Nc1cccc(C(=O)Nc2ccccc2C(=O)O)c1	gsp antag 32µM
Cc1ccc(S(=O)(=O)NCc2ccc3c(c2)cc(C)n3C)cc1	none
COc1ccccc1CNC(=O)COC(=O)c1cccnc1SCC(=O)NCc1ccccc1OC	none
O=C1c2cccnc2C(O)N1Cc1ccc(F)cc1 (configuration not stated)	pAkt inh -95%
COc1ccc(OC)c(C2C(C(=O)c3cc4ccccc4o3)=C(O)C(=O)N2c2cc(C)on2)c1 (configuration not stated)	gsp ag 14µM, RXFP1 agonist inconclusive (no result: RXFP1 antag)
COc1cccc(C2Nc3ccccc3C(=O)N2c2ccc(F)cc2)c1O (configuration not stated)	none
C=CCc1ccc(OCC(O)COc2ccc(CC=C)cc2OC)c(OC)c1	RXFP1 antag -69
CCc1ccc(/C=C2/Sc3ccccc3N(CC(=O)NCCCN3CCOCC3)C2=O)cc1	none
COc1ccc(/C=C2/SC(=S)NC2=O)cc1OCc1ccccc1	gsp antag inconclusive
COc1ccc(OC)c(/C=C(\C#N)c2nc(-c3ccc(F)cc3)cs2)c1	none (no result: gsp antag, pAkt inh, gsp ag)
COc1cc(C(=O)Nc2nc(-c3cc(C)ccc3C)c(C)s2)ccc1OCC(=O)Nc1ccc(F)cc1	gsp ag inconclusive, RXFP1 agonist 32µM
CCCCC/C(C=O)=C\c1ccccc1	none (no result: gsp antag, pAkt inh, gsp ag, RXFP1 agonist)
Cc1cccc(C)c1N1CCN(C(=O)c2ccc3c(c2)OCO3)CC1	RXFP1 antag -62
CCOc1ccc2nc(NC(=O)CSc3nc(-c4ccccc4)c(C#N)c(=O)[nH]3)sc2c1	RXFP1 agonist inconclusive
CCC(=O)Nc1ccccc1-c1nc2ccccc2n(C(C)C(=O)Nc2ccc(OC)cc2)c1=O (configuration not stated)	none (no result: gsp antag, pAkt inh, gsp ag)
N#CC1=C(N)OC2=C(C(=O)CCC2)C1C1C=CCCC1 (configuration not stated)	pAkt inh -110%
COc1ccc(N2CC(NS(=O)(=O)c3cccs3)CC2=O)cc1 (configuration not stated)	none
CCOC(=O)c1c(C)[nH]c(-c2csc(N)n2)c1C	none (no result: gsp antag)
COc1ccc(N=C2O/C(=C/c3sc(=S)n(CC4CCCO4)c3O)N=C2C#N)cc1 (configuration not stated)	gsp antag 35.5µM, RXFP1 antag -88.3
CC(C)c1nnc(NC(=O)CCC(=O)N2CCN(c3ccc(Cl)cc3)CC2)s1	gsp ag inconclusive, RXFP1 antag -66.6
O=C(NC(Nc1nc2ccc([N+](=O)[O-])cc2s1)(C(F)(F)F)C(F)(F)F)c1ccccc1Cl	gsp antag 25µM
CC1(C)OC(=O)Nc2ccc(Br)cc21	none (no result: gsp antag, pAkt inh, gsp ag, RXFP1 agonist)
COc1cccc(CNS(=O)(=O)c2cc3[nH]c(=O)c(=O)[nH]c3cc2C)c1	none (no result: gsp antag, pAkt inh, gsp ag)
CC1CC(C)CN(C(=O)CCCn2c(=S)[nH]c3ccccc3c2=O)C1 (configuration not stated)	RXFP1 antag -97.2
CCOC(=O)CSc1cc(=O)n(C)c2cc(Cl)ccc12	gsp ag 16µM
COc1cc(/C=N/NC(=O)c2nnn(-c3nonc3N)c2C(C)C)ccc1OCc1ccccc1	gsp antag 25µM
Cc1ccc(Cl)cc1N1CCN(C(=O)C(C)n2ncn3cccc3c2=O)CC1 (configuration not stated)	RXFP1 agonist 28µM!
Cc1ccc(S(=O)(=O)N(C(=O)c2ccco2)c2cc3sc(=O)oc3c3ccccc23)cc1	RXFP1 antag -79
CN(C)c1ccc(/C=C/c2ccc3c4ccccc4ccc3[n+]2-c2ccccc2)cc1	gsp antag 40µM, RXFP1 antag inconclusive
[N-]=C=C1C(=S)NC(=O)[C@H]([n+]2ccccc2)[C@H]1c1ccc(Cl)cc1	gsp ag 20µM
CCOc1ccc(Nc2oc(/C=C/c3cc(OC)c(OC)c(OC)c3)nc2C#N)cc1	none (no result: gsp antag, pAkt inh, gsp ag)
